The sample as a whole holds a higher share of hits than the screen did.
14-3-3 PPI = modulators of human 14-3-3 gamma - Raf peptide interaction; P61981; FP, 14-3-3gamma / TMR-pS259-Raf peptide binding; inhibition, % at 40 µM; actives 0.19% (n = 160,000); in the data active means inhibition above about 30%;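 further: 0% = protein plus tracer without compound and 100% = blank with tracer alone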
Target sequence (P61981 whole entry, looked up): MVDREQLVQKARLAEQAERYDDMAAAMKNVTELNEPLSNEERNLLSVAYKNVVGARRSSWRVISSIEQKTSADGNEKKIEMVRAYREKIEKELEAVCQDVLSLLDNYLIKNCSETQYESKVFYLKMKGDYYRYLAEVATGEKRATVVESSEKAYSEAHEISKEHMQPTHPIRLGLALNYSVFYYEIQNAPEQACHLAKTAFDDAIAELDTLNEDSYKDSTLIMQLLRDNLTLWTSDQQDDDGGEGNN
* marks the source's active call; other numbers are inactive results.

SMILES	14-3-3 PPI
O=C1NC(c2ccccc2Cl)c2c(-c3ccccc3)n[nH]c21 (stereo not drawn)	-8
Oc1ccc(N=Cc2ccc(OCc3ccccc3)cc2)cc1	35*
CCCSc1nnc2c(n1)OC(c1ccccc1Cl)Nc1ccccc1-2 (stereo not drawn)	33*
CCCSc1nnc2c(n1)OC(c1ccc(N(CC)CC)cc1)Nc1ccccc1-2 (stereo not drawn)	39*
N#Cc1cc2c(nc1SCCS(=O)(=O)Cc1ccccc1)CCCC2	-15
COc1ccc(-n2nc(C(=O)NCC(=O)N3CCN(Cc4ccc5c(c4)OCO5)CC3)c3ccccc3c2=O)cc1Cl	-7
COC(=O)CCCCCNc1ccc(C(=O)OC)cc1N	-12
Cc1ccc(C)c(Nc2ccc3nonc3c2[N+](=O)[O-])c1	-10
CCCS(=O)(=O)c1c(S(=O)(=O)CCC)c2c3ccccc3ccn2c1C(=O)c1ccc(Br)cc1	-14
Clc1c(CSc2nc3ccccc3s2)nc2ncccn12	-3
CNC(=O)C(Sc1ccccc1)c1ccccc1 (stereo not drawn)	125*
CCCCNc1ncc2cc3ccccc3nc2c1C#N	90*
Cc1cccc(CCN=c2c([N+](=O)[O-])nn(-c3ccccc3)n2O)c1	-7
CCCCSc1nnc2c(n1)OC(c1ccccc1)Nc1ccccc1-2 (stereo not drawn)	-3
Fc1ccccc1C1C=C(c2cccc(Br)c2)Nc2nc3ccccc3n21 (stereo not drawn)	-11
Cc1ccc(NC(=O)CCC(=O)O)c(Br)c1	-12
CCN(CC)c1ccc(CNc2ccc(Br)cn2)cc1	-4
C=CCSc1nnc2c(n1)OC(c1ccc(C(=O)OC)cc1)Nc1ccccc1-2 (stereo not drawn)	-51
COc1ccc(CCN2C(=O)C3C4c5ccccc5C(C)(c5ccccc54)C3C2=O)cc1OC (stereo not drawn)	0
CC1CCN(C(=O)c2c[nH]c3ccc(S(=O)(=O)N4CCCCC4c4cccnc4)cc3c2=O)CC1 (stereo not drawn)	-1
Cc1ccc(N=C2C(=O)Nc3ccccc32)cc1	-4
CSc1nnc2c(n1)OC(c1ccc(C)cc1)Nc1ccccc1-2 (stereo not drawn)	6
C=CCSc1ncnc2c1sc1nc(CC)c3c(c12)CCCC3	-11
CCn1cc(C(=O)NCc2ccco2)c(=O)c2cc(S(=O)(=O)N3CCCCCC3)ccc21	-2
O=C(CN1CCN(Cc2ccccc2Cl)C1=O)NCc1cccnc1	-5
SMILES	14-3-3 PPI
O=C(O)c1ccc(NC2=C(N3CCOCC3)C(=O)c3ccccc3C2=O)cc1	56*
CCOCCCNc1nc(-c2ccc(Cl)cc2)nc2ccccc12	-5
CC1=C(C(=O)OCCOc2ccccc2)C(c2cccc([N+](=O)[O-])c2)NC(=O)N1 (stereo not drawn)	34*
CCOCCn1cnc2sc(C(=O)NCc3ccc(F)cc3)c(C)c2c1=O	3
Cn1c(CNc2ccc(Cl)cc2)nc2ccccc21	-9
CC(C)(C)n1nc2c(c1NC(=O)c1cccc(Br)c1)CS(=O)C2 (stereo not drawn)	-7
COc1cc(C=C2N=C(SC)SC2=O)cc(OC)c1OC	-227
CCOC(=O)c1cnc2c(C#N)cnn2c1C	141*
O=C(O)CCCCCN1C(=O)c2cccc3c(N4CCCCC4)ccc(c23)C1=O	-42
CCOc1ccc(NC(=O)c2ccc(F)c(S(=O)(=O)N3CCCCC3C)c2)cc1 (stereo not drawn)	-26
CCN(CC)C(=O)C[n+]1ccc(C(N)=O)cc1	-1
CCOC(=O)c1ccc(CN(Cc2ccc(Br)cc2)S(=O)(=O)c2ccc(F)cc2)cc1	4
Cc1cccc(CCN=c2c([N+](=O)[O-])nn(-c3ccc4c(c3)OCCO4)n2O)c1	72*
CCOC(=O)Cn1cc(C(=O)C2CC2)c2ccccc21	-7
Cc1ccc(C2CC(=O)C3=C(C2)Nc2ccccc2NC3c2cc3c(cc2[N+](=O)[O-])OCO3)cc1 (stereo not drawn)	-40
CC(O)Cc1n[nH]c(=S)n1-c1ccccc1 (stereo not drawn)	0
COc1ccc(C2(C(=O)N3CCOCC3)CCCC2)cc1OC	-6
CSc1nnc2c(n1)OC(c1ccc(Br)s1)Nc1ccccc1-2 (stereo not drawn)	-18
CCOC(=O)c1cnc2c(OC)cccc2c1N1CCCC(C(=O)OCC)C1 (stereo not drawn)	-13
CCCCC(=O)Nc1cccc(C(F)(F)F)c1	21
CCc1ccc(NS(=O)(=O)c2ccc3[nH]cc(C(=O)NCc4ccc(C)cc4)c(=O)c3c2)cc1	-15

High-throughput results as filed in PubChem BioAssay.
